From PubChem BioAssay (NCATS)
Where “and” joins values, the source holds several entries; their conditions need not be identical. Identical values can stand only once. Inconclusive results are not listed. Unmarked numbers belong to inactive results. Calls of active or inactive are those of the source. Calls follow the shape of the dose curve; as a rule, active = well fitted cell-killing curve with a large enough effect; inconclusive = small, poorly fitted or top-dose-only effect, or effect the other way; inactive = flat fitted curve, though single readings scatter. Non-standard residues stand in square brackets, D forms with d. Residues, ends and D or L forms follow the SMILES beside them. *: point of attachment. Sta = CC(C)C[C@H](N)[C@@H](O)CC(=O)O; Isovaleryl = CC(C)CC(=O)*

These molecules were tested on CAOV3 (assay: Primary qHTS to identify gynecologic anti-cancer compounds using libraries of approved drugs and bioactive compounds (AID 1345084; also: nearly all actives have a fitted effect of over 55% in size)). Settings: Gynecologic cancer cell panel viability, ATPlite luminescence, 48 h; series mostly up to 57.5 µM; activity change, negative = cytotoxicity: at the top concentration.
Outline: (§1)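 Measured: luminescence after ATPlite addition (15 min, RT). Exposure: 48 h, 37 C, 5% CO2.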
% is scaled to controls: 0 for no effect and ±100 for the full control effect; potency is read from the fitted curve at half-maximal effect.

For `CC1(C)CCC(C)(C)c2cc(NC(=O)c3ccc(C(=O)O)cc3)ccc21`, which “activity change, negative = cytotoxicity” value is on record?
The value was 15.7%.

How did the “activity change, negative = cytotoxicity” value turn out when `COc1ccccc1N1CCN(CCN(C(=O)C2CCCCC2)c2ccccn2)CC1` was run?
Its value is 16.1%.

Which “activity change, negative = cytotoxicity” value does the source give for `Cc1c(OCC(F)(F)F)ccnc1CS(=O)c1nc2ccccc2[nH]1` (configuration not stated) here?
The value was -10.4%.

`CC(C)CC(=O)N[C@H](C(=O)N[C@H](C(=O)N[C@@H](CC(C)C)[C@@H](O)CC(=O)N[C@@H](C)C(=O)N[C@@H](CC(C)C)[C@@H](O)CC(=O)O)C(C)C)C(C)C` (Isovaleryl-VV[Sta]A[Sta]-OH) was tested. Which “activity change, negative = cytotoxicity” value did it give?
The value was 6.27%.

For `N=C(N)c1ccc2cc(OC(=O)c3ccc(N=C(N)N)cc3)ccc2c1`, which “activity change, negative = cytotoxicity” value is on record?
The value was -7.53%.

With `CCOC(=O)c1c(C)n(C)c2ccc(O)cc12` as the molecule, how does the “activity change, negative = cytotoxicity” value read?
Its value is -13.8%.

Which “activity change, negative = cytotoxicity” value does the source give for `CN(C)C(=O)[C@H](O)[C@H](Cc1ccccc1)NC(=O)c1cc2cc(Cl)ccc2[nH]1` here?
Its value is 3.52%.

With `Cc1ccc(C(=O)c2cc(O)c(O)c([N+](=O)[O-])c2)cc1` as the molecule, how does the “activity change, negative = cytotoxicity” value read?
The value was -16.5%.

Which Potency does the source give for `O=C(O)c1cccc(-c2noc(-c3ccccc3F)n2)c1` here?
The Potency was 10 µM (active) and 11.2 µM (active).

For `CCC1=C(C)CN(C(=O)NCCc2ccc(S(=O)(=O)NC(=O)NC3CCC(C)CC3)cc2)C1=O` (configuration not stated), which “activity change, negative = cytotoxicity” value is on record?
The value was 9.44%.

`CC(=O)Nc1ccc(O)cc1` was tested. Which “activity change, negative = cytotoxicity” value did it give?
The value was 2.5%.

Which “activity change, negative = cytotoxicity” value does the source give for `OC(CN1CCN(c2cccc(Cl)c2)CC1)C(c1ccccc1)c1ccccc1` (configuration not stated) here?
Its value is -0.616%.

For `O=C(NOCC1CC1)c1ccc(F)c(F)c1Nc1ccc(I)cc1Cl`, which “activity change, negative = cytotoxicity” value is on record?
The value was -20.1%.

`Cc1cc(=O)c2c(O)c3c(O)cc(=O)c4c3c3c(cc(O)c1c23)C(C)(C)C=4O` was tested. Which Potency did it give?
Its Potency is 4.47 µM (active).

For `COc1cc(C(C)=O)ccc1OCCCN1CCC(c2noc3cc(F)ccc23)CC1`, which “activity change, negative = cytotoxicity” value is on record?
The value was -27.1%.

For `COc1cc2nc(N3CCN(C(=O)C4CCCO4)CC3)nc(N)c2cc1OC` (configuration not stated), which “activity change, negative = cytotoxicity” value is on record?
The value was -0.232%.

With `Cc1ncc([N+](=O)[O-])n1CC(C)O` (configuration not stated) as the molecule, how does the “activity change, negative = cytotoxicity” value read?
Its value is -1.07%.

Which “activity change, negative = cytotoxicity” value does the source give for `O=C(O)CCNC(=O)c1ccc(N=Nc2ccc(O)c(C(=O)O)c2)cc1` here?
The value was 10.3%.

What follows are molecules tested on CASKI in the same assay as above. Settings: Gynecologic cancer cell panel viability, ATPlite luminescence, 48 h; series mostly up to 57.5 µM; activity change, negative = cytotoxicity: at the top concentration.
Outline: as §1

How did the “activity change, negative = cytotoxicity” value turn out when `CS(=O)(=O)OCCCCOS(C)(=O)=O` was run?
Its value is 2.42%.

For `CC(C)c1ccc2oc3nc(N)c(C(=O)O)cc3c(=O)c2c1`, which Potency is on record?
Its Potency is 4.47 µM (active).

`CN(C)C(=O)COC(=O)Cc1ccc(OC(=O)c2ccc(N=C(N)N)cc2)cc1` was tested. Which “activity change, negative = cytotoxicity” value did it give?
Its value is 20.1%.

With `Cc1cc2c(s1)Nc1ccccc1N=C2N1CCN(C)CC1` as the molecule, how does the Potency read?
Its Potency is “inactive”.

For `Cc1cc(C2CCCCC2)n(O)c(=O)c1`, which “activity change, negative = cytotoxicity” value is on record?
The value was -3.99%.

For `CC1=C(C)C(=O)C(C(CCCCCC(=O)O)c2ccccc2)=C(C)C1=O` (configuration not stated), which “activity change, negative = cytotoxicity” value is on record?
Its value is -7.17%.

For `CC(=O)NC[C@H]1CN(c2ccc(N3CCOCC3)c(F)c2)C(=O)O1`, which “activity change, negative = cytotoxicity” value is on record?
Its value is 14.4%.

`NNc1nncc2ccccc12` was tested. Which “activity change, negative = cytotoxicity” value did it give?
The value was -9.7% [at 25.3 µM].

For `CC(S)C(=O)NCC(=O)O` (configuration not stated), which “activity change, negative = cytotoxicity” value is on record?
The value was -2.28%.

Which Potency does the source give for `Cc1ccc(Nc2nccc(N(C)c3ccc4c(C)n(C)nc4c3)n2)cc1S(N)(=O)=O` here?
The Potency was “inactive”.

With `Cc1c(C(=O)NN2CCCCC2)nn(-c2ccc(Cl)cc2Cl)c1-c1ccc(Cl)cc1` as the molecule, how does the “activity change, negative = cytotoxicity” value read?
Its value is 7%.

Which “activity change, negative = cytotoxicity” value does the source give for `CCCc1cc(=O)[nH]c(=S)[nH]1` here?
Its value is -1.9%.

For `Clc1ccc(C(Cn2ccnc2)OCc2ccc(Sc3ccccc3)cc2)c(Cl)c1` (configuration not stated), which “activity change, negative = cytotoxicity” value is on record?
Its value is -3.03%.

For `COCCCOc1ccnc(CS(=O)c2nc3ccccc3[nH]2)c1C` (configuration not stated), which Potency is on record?
The Potency was “inactive”.

`CC1(C)CCC(C)(C)c2cc(NC(=O)c3ccc(C(=O)O)cc3)ccc21` was tested. Which “activity change, negative = cytotoxicity” value did it give?
The value was -1.75%.

`COc1ccccc1N1CCN(CCN(C(=O)C2CCCCC2)c2ccccn2)CC1` was tested. Which “activity change, negative = cytotoxicity” value did it give?
The value was 1.53%.

Which “activity change, negative = cytotoxicity” value does the source give for `Cc1c(OCC(F)(F)F)ccnc1CS(=O)c1nc2ccccc2[nH]1` (configuration not stated) here?
The value was -8.69%.

With `COc1cc2c(N3CCN(C(=O)Nc4ccc(OC(C)C)cc4)CC3)ncnc2cc1OCCCN1CCCCC1` as the molecule, how does the “activity change, negative = cytotoxicity” value read?
Its value is 8.41%.

Which “activity change, negative = cytotoxicity” value does the source give for `CC(C)CC(=O)N[C@H](C(=O)N[C@H](C(=O)N[C@@H](CC(C)C)[C@@H](O)CC(=O)N[C@@H](C)C(=O)N[C@@H](CC(C)C)[C@@H](O)CC(=O)O)C(C)C)C(C)C` (Isovaleryl-VV[Sta]A[Sta]-OH) here?
Its value is -1.39%.

`Clc1ccc(C(Cn2ccnc2)OCc2ccsc2Cl)c(Cl)c1` (configuration not stated) was tested. Which “activity change, negative = cytotoxicity” value did it give?
Its value is -1.87%.

For `N=C(N)c1ccc2cc(OC(=O)c3ccc(N=C(N)N)cc3)ccc2c1`, which “activity change, negative = cytotoxicity” value is on record?
The value was -2.38%.

How did the “activity change, negative = cytotoxicity” value turn out when `CCOC(=O)c1c(C)n(C)c2ccc(O)cc12` was run?
Its value is 11.2%.

Which “activity change, negative = cytotoxicity” value does the source give for `CN(C)C(=O)[C@H](O)[C@H](Cc1ccccc1)NC(=O)c1cc2cc(Cl)ccc2[nH]1` here?
Its value is 24.1%.

How did the “activity change, negative = cytotoxicity” value turn out when `Cc1ccc(C(=O)c2cc(O)c(O)c([N+](=O)[O-])c2)cc1` was run?
Its value is 3.74%.

For `O=C(O)c1cccc(-c2noc(-c3ccccc3F)n2)c1`, which Potency is on record?
The Potency was 11.2 µM (active) and 14.1 µM (active).

`CCC1=C(C)CN(C(=O)NCCc2ccc(S(=O)(=O)NC(=O)NC3CCC(C)CC3)cc2)C1=O` (configuration not stated) was tested. Which Potency did it give?
Its Potency is “inactive”.

For `CC(=O)Nc1ccc(O)cc1`, which “activity change, negative = cytotoxicity” value is on record?
Its value is -18.3%.

For `OC(CN1CCN(c2cccc(Cl)c2)CC1)C(c1ccccc1)c1ccccc1` (configuration not stated), which “activity change, negative = cytotoxicity” value is on record?
Its value is 4.06%.

How did the “activity change, negative = cytotoxicity” value turn out when `O=C(NOCC1CC1)c1ccc(F)c(F)c1Nc1ccc(I)cc1Cl` was run?
Its value is -29.9%.

How did the Potency turn out when `Cc1cc(=O)c2c(O)c3c(O)cc(=O)c4c3c3c(cc(O)c1c23)C(C)(C)C=4O` was run?
The Potency was 2 µM (active).

`COc1cc(C(C)=O)ccc1OCCCN1CCC(c2noc3cc(F)ccc23)CC1` was tested. Which “activity change, negative = cytotoxicity” value did it give?
Its value is -1.35%.

With `COc1cc2nc(N3CCN(C(=O)C4CCCO4)CC3)nc(N)c2cc1OC` (configuration not stated) as the molecule, how does the “activity change, negative = cytotoxicity” value read?
The value was -0.701%.

Which “activity change, negative = cytotoxicity” value does the source give for `Cc1ncc([N+](=O)[O-])n1CC(C)O` (configuration not stated) here?
The value was 29.8%.

For `O=C(O)CCNC(=O)c1ccc(N=Nc2ccc(O)c(C(=O)O)c2)cc1`, which “activity change, negative = cytotoxicity” value is on record?
Its value is -2.55%.
